Screens from PubChem BioAssay.
Compounds with a hit are over-represented: about 7.9% of the library has one in this group of screens.
Marburg entry inh – blocks Marburg virus binding to or entry into cells | Potency, µM (top dose mostly 37.8 µM), for inactives: at the top dose activity change, negative = inhibition, actives largely listed as inhibitors | Marburg virus pseudotyped entry inhibition, cell reporter | actives 1.8% (n = 300,000); calls by dose curve; tested in HEK293 cells; further: potency means the concentration at half of the fitted maximal effect
FMDV antiviral – blocks foot and mouth disease virus; FMDV antiviral cell-based qHTS; Potency, µM (doses to about 57.9 µM), without a hit: at the top dose activity change, negative = inhibition, usual class: inhibitors; actives 1.2% (n = 410,000); AID 1159524; calls by dose curve; tested in HEK293T cells; further: read-out not given here; potency means the concentration at half of the fitted maximal effect; nearly all actives have a fitted effect of over 45% in size
HCMV antiviral – blocks human cytomegalovirus replication; HFF cells, HCMV-luciferase reporter, 72 h; stronger effect = lower value; activity change, negative = inhibition, % at 57.5 µM; actives 4.5% (n = 410,000); AID 1259415; in the data active means activity change below about -60%; inconclusive means no clear call, values can overlap the other calls; inactive means above about -39%
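Steps: HFFs plated, 16 h 37C; compounds added; HCMV-luciferase added to MOI 1 PFU/cell; 72 h 37C; OneGlo reagent, 5 min room temperature; luminescence read, normalized to controls.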
LASV entry inh – blocks Lassa virus binding to or entry into cells; Lassa virus pseudotype entry inhibition, cell reporter; Potency, µM (highest dose often 37.9 µM), without a hit: top-dose activity change, negative = inhibition, actives largely listed as inhibitors; AID 540256; actives 1.2% (n = 300,000); calls by dose curve; tested in HEK293 cells; further: potency means the concentration at half of the fitted maximal effect; nearly all actives have a fitted effect of over 50% in size
HCV inh – HCV inhibition. Potency, µM (highest dose often 41.8 µM), without a hit: top-dose activity change, negative = inhibition, actives largely listed as inhibitors. actives 3.4% (n = 340,000). Huh7.5.1 HCVcc-Cre infection, luciferase reporter, 44 h. AID 651820; active means well fitted inhibition curve with a large enough effect; inconclusive means small, poorly fitted or top-dose-only effect, or another doubt; inactive means no such curve, though single readings can be large or run the other way; further: potency means the concentration at half of the fitted maximal effect
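Antiviral activity was scored by luciferase reporter output from cells infected with HCVcc-Cre (~0.5 moi) in presence of compound, 44 h infection period, cells seeded 1,000/well 4 h prior.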
Active calls of the source: *; ? = inconclusive; . = no result shown; ! = a repeat was not active; [ ] = another dose, or the depositor's remark. On the % scale 0 is the no-effect control and ±100 the full control effect.

SMILES	Marburg entry inh	FMDV antiviral	HCMV antiviral	LASV entry inh	HCV inh
Cc1cc(NC(=O)c2ccc([N+](=O)[O-])o2)ccc1NC(=O)c1ccco1	.	-7%	-85*	.	?
ClCc1csc(-c2ccc(Cl)cc2)n1	-4%	3%	-40	11%	25%
CCc1ccccc1NC(=O)CN1C(=O)c2cccnc2Oc2ccc(Cl)cc21	.	0%	0	5%[46.1 µM]	.
Cc1cc(Nc2ccc(C)c(Cl)c2)nc(N2CCOCC2)n1	?	-15%	79	?	?
Cc1ccc(OCC(=O)Nc2c(C)nn(-c3ccccc3)c2C)c(Br)c1	-28%	40µM*	-40	13%	?
COc1cc(/C=C/C(=O)Nc2ccc(OC)c(S(=O)(=O)N3CCOCC3)c2)ccc1OC(F)F	?	?	-86*	13µM*	0.25µM*
COc1ccc(CN2CCN(S(=O)(=O)c3ccc(NC(C)=O)cc3)CC2)c(OC)c1OC	.	-10%	-98*!	-20%[46.1 µM]	-11%
CC(=O)N1CCN(C(=O)C2CCN(S(=O)(=O)c3ccccc3C(F)(F)F)CC2)CC1	-16%[46.1 µM]	-2%	0	-12%[46.1 µM]	10%
CCOC(=O)NC[C@H](Cc1ccc(OCCc2nc(-c3ccccc3)oc2C)cc1)N/C(C)=C\C(=O)c1ccc(C(F)(F)F)cc1	.	-2%	.	.	.
Cc1cc(C)c2sc(N(CCCN(C)C)C(=O)c3ccc(Br)s3)nc2c1	.	?	-39	.	13µM*
CN1CCN(/N=C/c2ccc(-c3ccccc3)cc2)CC1	?	1%	-85*	?	-27%
CC(C)Cc1cc(C(=O)Nc2cc(C(F)(F)F)ccc2Cl)no1	?	19%	-11	1%	7%
CCN(C(=O)CCn1cnc2onc(-c3ccc(F)cc3)c2c1=O)c1ccc(OC)cc1	.	0%	3	?	.
COc1ccc(CC(=O)Nc2nc(-c3ccc(OC)c(OC)c3)cs2)cc1OC	?	?	-34	?	5.6µM*
O=C(CCn1cnc2ccccc2c1=O)Nc1ccc(Cl)c(Cl)c1	-3%	-14%	-74*	14%	-9%
Cc1ccc(Nc2c(-c3ccc(C)o3)nc3cccc(C)n23)cc1	?	-4%	-16	-11%[46.1 µM]	.
Cc1cc(C)c(O)c(-c2cc(C(=O)Nc3cccnc3)[nH]n2)c1	?	-21%	?	25%	?
Cc1ccc(NC(=O)/C=C/c2ccc([N+](=O)[O-])s2)cc1	14µM*	0%	-96*	10µM*	?
COc1cc(OC)c(OC)cc1CN1CCc2nc(N3CCN(c4ccccc4F)CC3)ncc2C1	.	11µM*	-21	-2%[46.1 µM]	.
CNC(=O)COC(=O)c1ccccc1C(=O)c1ccc(Cl)c([N+](=O)[O-])c1	.	?	-100*	.	?
COc1cc(O)c(CC=C(C)C)c(O)c1C(=O)CCc1ccc(O)cc1	.	-10%	-15	.	0.71µM*
Cc1ccn2c(-c3csc(NCc4ccco4)n3)c(C)nc2c1	0%	?	-68*	0%	?
COc1c2c(c(C(=O)/C=C/C(C)=C/c3ccccc3)c3c1OCO3)CCN(C)C2	.	-15%	.	.	.
COc1cc(/C=N/Nc2nc(-c3ccc(S(=O)(=O)N(C)C)cc3)cs2)ccc1O	.	35µM*	-65*	.	?
CCOc1ccc(CCNS(=O)(=O)c2ccc(-c3ccc(=O)[nH]n3)o2)cc1OCC	.	17%	9	.	0%
SMILES	Marburg entry inh	FMDV antiviral	HCMV antiviral	LASV entry inh	HCV inh
Cn1c(=O)[nH]c(=O)c2c1nc(N1CCCC1)n2CCCSc1nc2ccccc2o1	?	?	-17	?	-23%
CC(=O)Nc1ccc(NC(=O)c2nc(S(=O)(=O)Cc3ccc(F)cc3)ncc2Cl)cc1	?	32µM*	-100*	?	.
O=C(NC1CCCCC1)[C@H](CSCc1ccccc1)N1Cc2ccccc2C1=O	-14%	0%	-60*	-3%	-14%
O=C(Nc1ccc(NC(=S)NC(=O)c2cccs2)cc1)c1ccco1	?	-12%	-87*	-8%[46.1 µM]	-23%
O=S(=O)(c1cccs1)N1CCN(CCOc2ccc(Cl)cc2)CC1	.	?	-82*	.	?
COc1ccc(C(O)c2nc(-c3ccc(Cl)cc3)cs2)cc1 (stereo not given)	.	?	-18	.	.
CC(=O)Nc1ccc(S(=O)(=O)NCCC(=O)OCC(=O)NCc2ccccc2)cc1	2%[46.1 µM]	-4%	-4	6%	0%
CC12Nc3ccccc3C(=O)N1Cc1cnnn1-c1cc3c(cc12)OCO3 (stereo not given)	.	.	-3	.	.
COc1ccc(OC)c(/C=C2\NC(=O)NC2=O)c1	.	-19%	-81*	.	2%
Cc1c(C(=O)N(C)C2CCOC2)sc2ncnc(NCc3ccc4c(c3)OCO4)c12 (stereo not given)	.	11%	.	.	.
CCN(CC)c1ccc2c(cc1=O)[C@@H](NC)CCc1cc(OC)c(OC)c(OC)c1-2	4µM*	-1%	-92*	1.1µM*	0%
CCC1C(=O)NCCN1Cc1ccc2c(c1)CN(Cc1cccc(OC)c1)CCO2 (stereo not given)	.	3%	.	.	.
Cc1nc2c(o1)CCc1ccccc1[C@H]2N1CCN(C)CC1	-15%	.	.	.	.
Cc1onc(-c2ccccc2Cl)c1C(=O)N(Cc1nc(-c2ccccc2)no1)C1CCCCC1	?	-4%	-27	?	11µM*
Cc1csc2ncnc(N3CCN(C(=O)Nc4ccc(OC(F)(F)F)cc4)CC3)c12	.	18µM*	-64*	.	7.9µM*
CCn1c(N)c(C(=O)NCCOC)sc1=S	0%	-5%	31	-10%	11%
COc1ccc(CCNC(=O)c2ccc3c(c2)N(Cc2ccc(F)cc2)C(=O)c2ccccc2S3(=O)=O)cc1OC	10µM*	-1%	-24	-27%[46.1 µM]	.
COc1cccc(-c2nc(CS(=O)(=O)CC(=O)Nc3ccc(C(C)=O)cc3)c(C)o2)c1	.	-18%	10	.	11µM*
Cc1cnc(CNc2ccnc(-c3ccc(C(=O)N(C)C)cc3)n2)cn1	.	27%	.	.	.
CC(NC(=O)c1c(O)nc2ccccn2c1=O)c1ccccc1 (stereo not given)	9%[46.1 µM]	-5%	-21	.	.
CCOc1ccc(CN2CCN(c3ncnc4sc5c(c34)CC(C)CC5)CC2)cc1 (stereo not given)	-19%[46.1 µM]	-7%	22	-1%[46.1 µM]	.
Cc1csc(NC(=O)C2CC(=O)N(c3ccc4c(c3)OCCO4)C2)n1 (stereo not given)	.	4%	14	.	-13%
CCN(Cc1ccc(OC)c(COC)c1)CC1CCCN(CCc2cccc(F)c2)C1 (stereo not given)	.	-9%	-31	.	13µM*
COC(=O)CC(Oc1c(C)n(C)c2ccccc2c1=O)c1ccccc1 (stereo not given)	-5%[14.2 µM]	.	.	.	.
